HPGD block: blocks human HPGD enzyme activity. P15428. hit rate 4.3% among 150,000. purified HPGD, NADH fluorescence kinetic, PGE2 substrate. Potency, µM, for inactives: at the highest dose activity change, negative = inhibition, actives largely listed as inhibitors; also: potency is read from the fitted curve at half-maximal effect
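20 nM HPGD preincubated 15 min at room temperature with compound in 50 mM Tris-HCl pH 8, 0.01% Tween 20. Started with 1 mM NAD+ and 30 uM prostaglandin E2; NADH fluorescence (360/450 nm) read 5 times over 30-s intervals, last minus first.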
PNC assembly inh: blocks assembly of the perinucleolar compartment; PC3M PTB-GFP, PNC prevalence imaging, 16 h; hits give low values; activity change (PNC), negative = inhibition, % at 10 µM; hit rate 3.1% among 140,000;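 active = readout at or below -70, meaning at least 70% loss of cells showing the perinucleolar compartment, a nuclear body marking cancer cells; inconclusive = readout between -30 and a set limit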;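 also: plate controls were DMSO wells for no effect and camptothecin positive control wells for full effect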
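Read-out is percentage of cells bearing a perinucleolar compartment, from automated 20x imaging of fixed, Hoechst-stained PC3M PTB-GFP cells. Cells were seeded 4 h, then exposed 16 h to compound (23 nl of library stock) in duplicate plates.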
ALDH1A1 block: blocks purified human ALDH1A1 activity; hit rate 7.3% among 220,000; Potency, µM (titrated, usually from 75.3 µM), for inactives: at the top dose activity, negative = inhibition, actives largely listed as inhibitors; P00352; Purified ALDH1A1, NADH fluorescence, propionaldehyde substrate;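 also: potency is read from the fitted curve at half-maximal effect; plate controls were no enzyme wells and a reference inhibitor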
Target sequence (P00352 whole entry, looked up): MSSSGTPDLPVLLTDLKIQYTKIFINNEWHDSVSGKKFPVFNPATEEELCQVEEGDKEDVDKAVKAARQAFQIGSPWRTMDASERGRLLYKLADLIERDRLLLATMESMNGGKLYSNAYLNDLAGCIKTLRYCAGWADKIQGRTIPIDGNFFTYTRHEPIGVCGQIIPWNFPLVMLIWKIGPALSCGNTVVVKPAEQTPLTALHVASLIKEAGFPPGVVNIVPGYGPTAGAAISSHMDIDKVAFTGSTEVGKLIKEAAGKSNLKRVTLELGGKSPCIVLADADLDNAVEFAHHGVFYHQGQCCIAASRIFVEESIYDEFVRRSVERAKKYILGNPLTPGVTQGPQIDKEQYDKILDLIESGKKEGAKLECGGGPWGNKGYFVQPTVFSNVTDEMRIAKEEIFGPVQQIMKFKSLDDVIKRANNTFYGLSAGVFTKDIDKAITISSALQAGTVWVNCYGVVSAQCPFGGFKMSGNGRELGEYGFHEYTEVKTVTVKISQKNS
* = called active by the depositor; ? = inconclusive; · = not tested or not shown; [ ] = another dose, or the depositor's remark. Hits are enriched below; roughly 11% of the tested compounds scored in any of these assays. Unless noted, calls follow the shape of the dose curve; as a rule, active = well fitted inhibition curve with a large enough effect (not every such curve was filed as active); inconclusive = small, poorly fitted or top-dose-only effect, or another doubt; inactive = no such curve, though single readings can be large or run the other way. Unless noted, % is scaled to controls: 0 for no effect and ±100 for the full control effect.

SMILES	HPGD block	PNC assembly inh	ALDH1A1 block
CN1C(=O)CC(Sc2ccccc2C(=O)O)C1=O (stereo not drawn)	-5.1%	-29.9	-15.2%
CN(Cc1nc(-c2cccs2)no1)CC1(N2CCOCC2)CCCCC1	·	·	-8.0%
O=C(c1cccc(F)c1)N1CCC(c2nc3ccccc3s2)CC1	·	·	-17.8%
CC(C)CC(C(=O)Nn1cnnc1)N1C(=O)c2ccccc2C1=O (stereo not drawn)	-21.6%	-100.0*	?
COc1cc(/C=C(\C#N)C(N)=O)ccc1OS(=O)(=O)c1ccc(C)cc1	28.2µM*	-15.5	17.8µM*
Cc1nc2ccc(C(C(F)(F)F)(C(F)(F)F)C(F)(F)F)cc2[nH]1	-7.1%	32.6	5.9%
S=C(NCc1ccco1)Nc1ccc(Cl)c(Cl)c1	3.16µM*	4.0	25.1µM*
Cc1ccc(S(=O)(=O)CC(CN2CCOCC2)N2CCOCC2)cc1 (stereo not drawn)	·	·	1.3%
COc1cccc(-c2cc(C(=O)NC3CCCC3)no2)c1	15.8µM*	-2.0	?
C[C@H]1Cc2c(COc3ccccc3)nc3c(c2CO1)CN(C(=O)Cc1cccs1)CC3	-5.1%	·	-1.4%[13.5 µM]
CCCC(=O)Nc1ccc(C(=O)NCC2CCCO2)cc1 (stereo not drawn)	11.2µM*	-2.9	?
CC(C)S(=O)(=O)c1csc(NC(=O)Nc2cc(Cl)ccc2Cl)c1Cl	·	·	0.4%
Fc1cccc(Nc2nc(Cl)nc(Cl)n2)c1	·	·	-8.6%
NC(=O)CSc1nnc(COc2ccccc2)n1Cc1ccco1	·	·	2.9%
CCN1CCN(Cc2ccc(NC(=O)Nc3ccccc3OC)cc2)CC1	-11.0%	?	5.6%
CC(C)NC(=O)c1cnc(N2CCN(c3ccccn3)CC2)c2ccccc12	?	4.5	31.6µM*
CC(C)(C)n1nc2c(c1NC(=O)c1cccc(C(F)(F)F)c1)CS(=O)C2 (stereo not drawn)	-2.1%	?	6.8%
Cc1cc(C)c(C#N)c(SCC(=O)NC(C)(C)C)n1	-6.4%	?	13.4%
O=C(O)c1ccccc1Nc1ccc([N+](=O)[O-])cc1	-26.2%	-86.9*	-8.4%
CCOC(=O)c1cc(NC(=O)Nc2ccc(OC)c(OC)c2)c(C)nc1C	-1.4%	-102.1*	-4.5%
O=C(O)CCCC(=O)Nc1ccccc1Br	-14.6%	6.6	3.5%
CCOC(=O)c1c(NC(=O)C(C)N2CCN(S(=O)(=O)c3cccs3)CC2)sc2c1CCC(C)C2 (stereo not drawn)	-20.8%	-28.0	6.5%
O=C(COC(=O)C1CCC1)NCc1ccccc1Cl	8.91µM*	40.4	?
C/C(=N\Nc1cc(C)nc(-c2ccccc2)n1)c1cccc([N+](=O)[O-])c1	·	·	12.6µM*
COC(=O)[C@H]1O[C@@H](c2cc(OC)c(C)c(OC)c2OCc2ccccc2)[C@H](C)[C@H]2O[C@@]12C	-2.7%	·	-3.2%
SMILES	HPGD block	PNC assembly inh	ALDH1A1 block
CC(C)n1nnc2cc(C(=O)O)ccc21	?	·	-4.2%
CC1=NN(C(C#N)c2ccc(F)cc2)C(C)(C)C1 (stereo not drawn)	·	·	9.1%
COC(=O)c1ccc(C2/C(=C(/O)c3ccc(OC)cc3)C(=O)C(=O)N2c2cc(C)on2)cc1 (stereo not drawn)	?	?	12.6µM*
Cc1csc(NC(=O)c2cc([N+](=O)[O-])cc([N+](=O)[O-])c2)n1	?	-113.8*	4.5%
CS(=O)(=O)c1ccc2nc(NC3(C(F)(F)F)N=C4SCCN4C3=O)sc2c1 (stereo not drawn)	0.4%	-105.8*	4.5%
COCc1[nH]nc2c1C(c1cccc(OC)c1)C(C#N)=C(N)O2 (stereo not drawn)	-22.5%	-12.0	28.2µM*
C=CCn1c(-c2ccc([N+](=O)[O-])cc2)n[nH]c1=S	-18.9%	?	-9.0%
COc1cccc(C(=O)c2c[nH]c(C(=O)NCc3cccnc3)c2)c1	·	·	-11.0%
O=C(COC(=O)c1ccccc1-c1ccccc1[N+](=O)[O-])c1ccccc1	-27.8%	-18.6	-0.6%
O=C(Nc1cc(Sc2ccccn2)cc([N+](=O)[O-])c1)c1ccc([N+](=O)[O-])cc1	-19.6%	60.3	-9.4%
Cn1sc(NC(=O)c2ccccc2Cl)nc1=O	14.1µM*	?	11.2µM*
CCn1cc(C(=O)OCC(=O)Nc2cccc(S(=O)(=O)N3CCOCC3)c2)c(=O)c2ccc(C)nc21	-7.1%	15.7	?
O=C(NCCOC(=O)c1ccc(Cl)cc1)c1cccnc1	-9.5%	30.2	-10.6%
O=C1CS/C(=C\[N+](=O)[O-])N1c1ccccc1	-14.3%	-0.4	5.01µM*
Cn1c(C(=O)N2CCN(c3ncccn3)CC2)cc2c(=O)n(C)c3ccccc3c21	-17.1%	?	-6.5%
CCCCC(=O)NNC(=S)NC(=O)CCC	-14.0%	-11.3	-12.2%
O=C(NCC1COc2ccccc2O1)Nc1ccccc1F (stereo not drawn)	?	?	-10.5%
CC1CCN(C(=S)c2cn(Cc3ccccc3F)c3ccccc23)CC1	-10.7%	-17.8	14.1µM*
CCc1cccc(CC)c1NC(=O)COC(=O)c1ccc2c(c1)S(=O)(=O)c1ccccc1C2=O	-11.0%	-22.2	17.3%
O=C(COc1ccccc1)c1cn(CC(=O)N2CCCC2)c2ccccc12	·	·	-12.7%
CC#CCN1c2ccccc2[C@]23C[C@@H](C(=O)OC)N(S(=O)(=O)c4cccs4)C2=NC(C(=O)OC)=C(C(=O)OC)[C@H]13	0.8%	·	3.5%[13.5 µM]
Cc1ccc(NC(=O)Cn2nc(C)c(S(=O)(=O)N(C)C)c2C)cc1C	·	·	6.9%
CCOC(=O)C1=C(C)N(C)C(=S)N(C)C1c1ccc(OC)cc1 (stereo not drawn)	·	·	3.3%
CCOCCn1c(SCc2ccc(C)cc2)nc2c1c(=O)[nH]c(=O)n2C	-9.7%	-4.3	-3.1%
CC(=O)c1cccc(NC(=S)NCc2ccco2)c1	·	·	-8.0%
SMILES	HPGD block	PNC assembly inh	ALDH1A1 block
COc1ccc(OCC(=O)N2CCN(C(=O)COc3ccc(Br)cc3)CC2)cc1	-5.3%	-12.8	-7.4%
Nc1nnn(Cc2ccccc2)n1	-11.1%	-100.0*	2.3%
Cn1ncc2c(NCCc3ccccc3)nc(Cl)nc21	-10.6%	·	5.8%[13.5 µM]
CC1CCCCC1NC(=O)CN1C(=O)CSc2cc(S(=O)(=O)N3CCCCCC3)ccc21 (stereo not drawn)	-1.6%	30.2	?
O=C(CSc1nc2ccccc2c(=O)[nH]1)Nc1ccc(S(=O)(=O)N2CCCC2)cc1	14.1µM*	-1.4	2.24µM*
O=C(O)c1n[nH]c2c1CCCCC2	-3.0%	-89.0*	3.5%
CN1C(=S)SC(N(O)C(=O)NC2CCCCC2)C1(C)C (stereo not drawn)	-13.4%	10.4	-12.1%
CC(=O)/C(=N/Nc1ccccc1)Sc1nnc(C(O)c2ccccc2)n1-c1ccccc1 (stereo not drawn)	-7.8%	18.1	13.0%
O=C(O)c1ccc(NS(=O)(=O)c2cccc3ccccc23)cc1	2.5%	·	-4.4%
CS(=O)(=O)N1Cc2ccccc2CC1C(=O)Nc1ccccc1C(N)=O (stereo not drawn)	-10.0%	-28.8	-0.4%
CC(C)CCNC(=O)Nc1ccc2c(c1)N(C)C(=O)CS2	-2.0%	46.7	2.3%
CC1(C)CC(NC(=O)CCc2nnc(CCCCc3ccccc3)o2)CCO1 (stereo not drawn)	·	·	1.3%
